From the supplement of paper PMC11732987, “Enantioselective OTUD7B fragment discovery through chemoproteomics screening and high-throughput optimisation” (Communications Chemistry, 2025)

Columns and labels:
Test in all cases: log2 ratio of Biotin-Ahx-Ub-VS probe labelling (fragment/DMSO); higher = less target engagement (more negative = stronger competition), active = hit call of the paper (q ≤ 0.05, log2 ratio ≤ -1)
Settings in all cases: compound concentration: 200 uM; treatment time: 3 h
USP42 = target: T1, USP42 (UniProt Q9H9J4)
T1 sequence (whole entry): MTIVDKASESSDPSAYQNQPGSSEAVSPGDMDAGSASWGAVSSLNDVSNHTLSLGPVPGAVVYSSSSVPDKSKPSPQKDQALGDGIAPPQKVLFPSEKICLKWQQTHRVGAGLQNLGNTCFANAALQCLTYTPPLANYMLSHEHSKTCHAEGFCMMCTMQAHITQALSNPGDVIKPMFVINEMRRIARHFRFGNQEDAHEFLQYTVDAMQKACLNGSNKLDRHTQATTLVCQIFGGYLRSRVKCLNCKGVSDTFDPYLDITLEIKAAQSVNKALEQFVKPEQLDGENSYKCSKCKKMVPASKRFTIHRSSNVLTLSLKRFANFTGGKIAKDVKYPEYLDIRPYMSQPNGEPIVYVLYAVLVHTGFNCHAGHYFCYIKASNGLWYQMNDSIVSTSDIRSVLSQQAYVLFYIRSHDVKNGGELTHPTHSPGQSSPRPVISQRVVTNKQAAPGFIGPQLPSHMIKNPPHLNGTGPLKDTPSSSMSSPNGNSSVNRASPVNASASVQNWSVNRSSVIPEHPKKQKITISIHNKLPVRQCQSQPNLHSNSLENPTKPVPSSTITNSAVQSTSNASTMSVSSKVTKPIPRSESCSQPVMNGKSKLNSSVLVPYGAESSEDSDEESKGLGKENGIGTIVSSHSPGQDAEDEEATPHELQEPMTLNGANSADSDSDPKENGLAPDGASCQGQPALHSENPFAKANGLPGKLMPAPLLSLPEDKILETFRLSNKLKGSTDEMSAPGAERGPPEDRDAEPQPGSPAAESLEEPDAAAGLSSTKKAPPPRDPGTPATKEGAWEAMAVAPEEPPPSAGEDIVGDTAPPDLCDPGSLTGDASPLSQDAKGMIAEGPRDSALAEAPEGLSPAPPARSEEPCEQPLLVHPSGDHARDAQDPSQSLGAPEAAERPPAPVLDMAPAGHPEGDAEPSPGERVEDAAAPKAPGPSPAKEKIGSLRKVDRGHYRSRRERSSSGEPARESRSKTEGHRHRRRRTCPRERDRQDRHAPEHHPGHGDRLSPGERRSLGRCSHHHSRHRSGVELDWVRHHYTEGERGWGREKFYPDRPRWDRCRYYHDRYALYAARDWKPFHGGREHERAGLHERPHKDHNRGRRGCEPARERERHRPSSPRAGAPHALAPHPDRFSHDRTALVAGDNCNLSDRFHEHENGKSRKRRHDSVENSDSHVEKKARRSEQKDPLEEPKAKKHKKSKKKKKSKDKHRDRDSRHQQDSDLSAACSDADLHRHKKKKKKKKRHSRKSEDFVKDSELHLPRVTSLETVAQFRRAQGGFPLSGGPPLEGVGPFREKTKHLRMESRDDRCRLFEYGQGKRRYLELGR
In short: (§1)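 Labelling with Biotin-Ahx-Ub-VS (0.5 µM final, 1 h) followed a 3 h triplicate treatment of HEK293T lysate (495 µg per sample, Tris/CHAPS/IGEPAL buffer with protease inhibitors) with fragment at 200 µM or vehicle. Labelled DUBs were NeutrAvidin-enriched, digested with LysC and trypsin, and run by diaPASEF LC-MS/MS. The values, average log2 fragment/vehicle ratios by unpaired t-test, come from global-median-normalised Spectronaut label-free quantities. Proteins with ≥2 unique peptides were used.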

USP46 = USP46 (UniProt P62068)
In short: as §1

USP47 = target: T2, USP47 (UniProt Q96K76)
T2 sequence (whole entry): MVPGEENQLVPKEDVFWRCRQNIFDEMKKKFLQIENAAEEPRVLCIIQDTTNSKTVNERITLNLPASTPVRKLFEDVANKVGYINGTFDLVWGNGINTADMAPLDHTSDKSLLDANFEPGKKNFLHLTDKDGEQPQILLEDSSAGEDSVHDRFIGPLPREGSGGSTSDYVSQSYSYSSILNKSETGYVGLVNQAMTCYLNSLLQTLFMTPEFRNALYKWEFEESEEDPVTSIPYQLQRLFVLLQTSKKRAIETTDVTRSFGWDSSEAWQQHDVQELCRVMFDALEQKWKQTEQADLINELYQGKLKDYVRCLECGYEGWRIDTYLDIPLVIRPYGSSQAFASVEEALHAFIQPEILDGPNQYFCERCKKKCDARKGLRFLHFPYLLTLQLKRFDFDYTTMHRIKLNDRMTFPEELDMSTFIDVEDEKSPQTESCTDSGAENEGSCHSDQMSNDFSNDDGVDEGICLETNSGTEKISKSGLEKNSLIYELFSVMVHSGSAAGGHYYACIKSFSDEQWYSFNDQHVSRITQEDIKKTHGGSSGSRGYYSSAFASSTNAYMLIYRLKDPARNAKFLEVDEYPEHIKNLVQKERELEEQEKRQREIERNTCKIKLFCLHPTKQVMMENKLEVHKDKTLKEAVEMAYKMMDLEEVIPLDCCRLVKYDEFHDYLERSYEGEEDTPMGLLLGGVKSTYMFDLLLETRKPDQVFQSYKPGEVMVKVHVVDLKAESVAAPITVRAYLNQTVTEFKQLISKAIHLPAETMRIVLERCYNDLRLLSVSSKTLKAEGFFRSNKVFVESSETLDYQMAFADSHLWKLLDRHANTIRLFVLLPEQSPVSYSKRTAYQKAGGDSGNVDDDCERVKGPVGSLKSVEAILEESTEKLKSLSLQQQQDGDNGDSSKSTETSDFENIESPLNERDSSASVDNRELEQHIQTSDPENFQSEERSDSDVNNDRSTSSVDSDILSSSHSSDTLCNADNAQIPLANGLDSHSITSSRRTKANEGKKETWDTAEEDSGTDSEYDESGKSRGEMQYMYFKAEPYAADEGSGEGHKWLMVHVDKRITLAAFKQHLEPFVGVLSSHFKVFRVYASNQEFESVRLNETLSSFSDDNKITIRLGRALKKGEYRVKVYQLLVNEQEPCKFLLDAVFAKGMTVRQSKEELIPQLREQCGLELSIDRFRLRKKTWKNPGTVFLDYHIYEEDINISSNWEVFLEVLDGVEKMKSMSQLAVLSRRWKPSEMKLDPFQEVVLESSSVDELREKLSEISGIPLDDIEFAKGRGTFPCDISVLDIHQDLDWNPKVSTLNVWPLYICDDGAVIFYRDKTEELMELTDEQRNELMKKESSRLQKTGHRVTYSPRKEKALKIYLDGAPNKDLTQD
In short: as §1

USP48 = target: T3, USP48 (UniProt Q86UV5)
T3 sequence (whole entry): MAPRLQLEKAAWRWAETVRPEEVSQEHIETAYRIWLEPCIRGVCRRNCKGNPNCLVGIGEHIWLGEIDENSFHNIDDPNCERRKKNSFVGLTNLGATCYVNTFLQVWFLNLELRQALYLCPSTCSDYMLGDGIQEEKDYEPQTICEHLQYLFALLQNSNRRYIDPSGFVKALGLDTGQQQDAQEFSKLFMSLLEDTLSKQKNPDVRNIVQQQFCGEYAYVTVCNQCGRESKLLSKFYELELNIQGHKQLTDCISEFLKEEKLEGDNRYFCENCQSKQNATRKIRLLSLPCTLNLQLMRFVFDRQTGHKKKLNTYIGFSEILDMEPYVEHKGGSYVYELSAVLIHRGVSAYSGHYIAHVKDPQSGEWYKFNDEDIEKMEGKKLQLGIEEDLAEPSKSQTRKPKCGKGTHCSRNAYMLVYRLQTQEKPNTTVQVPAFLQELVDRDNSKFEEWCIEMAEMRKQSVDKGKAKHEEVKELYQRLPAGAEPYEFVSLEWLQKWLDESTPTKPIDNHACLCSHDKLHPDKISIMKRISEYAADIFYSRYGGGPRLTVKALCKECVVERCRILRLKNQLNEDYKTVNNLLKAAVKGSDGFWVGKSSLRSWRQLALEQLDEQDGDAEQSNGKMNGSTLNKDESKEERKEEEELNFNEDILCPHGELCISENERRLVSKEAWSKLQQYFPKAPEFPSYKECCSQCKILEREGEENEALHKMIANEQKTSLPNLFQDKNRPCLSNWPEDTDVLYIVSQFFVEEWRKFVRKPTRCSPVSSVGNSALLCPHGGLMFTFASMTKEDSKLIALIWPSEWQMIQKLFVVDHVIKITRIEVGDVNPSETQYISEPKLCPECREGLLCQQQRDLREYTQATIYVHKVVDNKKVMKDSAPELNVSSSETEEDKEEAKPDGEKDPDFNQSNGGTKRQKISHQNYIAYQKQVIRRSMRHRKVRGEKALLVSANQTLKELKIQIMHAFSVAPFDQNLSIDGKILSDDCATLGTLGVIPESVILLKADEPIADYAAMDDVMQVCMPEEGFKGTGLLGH
In short: as §1

USP5 = target: T4, USP5 (UniProt P45974)
T4 sequence (whole entry): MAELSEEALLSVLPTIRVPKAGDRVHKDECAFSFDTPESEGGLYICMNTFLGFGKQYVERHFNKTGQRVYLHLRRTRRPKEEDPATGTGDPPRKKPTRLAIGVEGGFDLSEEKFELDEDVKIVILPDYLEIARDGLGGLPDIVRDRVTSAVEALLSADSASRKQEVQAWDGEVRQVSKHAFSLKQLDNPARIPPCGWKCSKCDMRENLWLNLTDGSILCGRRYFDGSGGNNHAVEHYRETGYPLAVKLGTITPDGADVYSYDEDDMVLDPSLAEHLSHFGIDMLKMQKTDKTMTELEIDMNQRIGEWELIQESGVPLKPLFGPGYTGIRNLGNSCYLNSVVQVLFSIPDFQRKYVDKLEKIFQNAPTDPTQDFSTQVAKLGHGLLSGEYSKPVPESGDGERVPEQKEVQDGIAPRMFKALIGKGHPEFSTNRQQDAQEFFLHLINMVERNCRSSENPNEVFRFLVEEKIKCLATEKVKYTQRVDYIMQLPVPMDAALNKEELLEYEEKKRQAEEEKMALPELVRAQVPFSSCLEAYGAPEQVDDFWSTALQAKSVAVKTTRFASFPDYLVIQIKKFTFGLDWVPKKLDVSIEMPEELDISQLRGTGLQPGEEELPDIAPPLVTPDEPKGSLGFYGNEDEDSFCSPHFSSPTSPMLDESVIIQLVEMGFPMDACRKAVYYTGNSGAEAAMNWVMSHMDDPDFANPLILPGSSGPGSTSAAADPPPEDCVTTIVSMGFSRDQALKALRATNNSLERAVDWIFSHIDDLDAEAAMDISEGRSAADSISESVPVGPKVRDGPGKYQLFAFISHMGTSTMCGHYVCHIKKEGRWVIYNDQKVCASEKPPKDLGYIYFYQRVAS
In short: as §1

USP54 = USP54 (UniProt Q70EL1)
In short: as §1

USP7 = USP7 (UniProt Q93009)
In short: as §1

USP8 = target: T5, USP8 (UniProt P40818)
T5 sequence (whole entry): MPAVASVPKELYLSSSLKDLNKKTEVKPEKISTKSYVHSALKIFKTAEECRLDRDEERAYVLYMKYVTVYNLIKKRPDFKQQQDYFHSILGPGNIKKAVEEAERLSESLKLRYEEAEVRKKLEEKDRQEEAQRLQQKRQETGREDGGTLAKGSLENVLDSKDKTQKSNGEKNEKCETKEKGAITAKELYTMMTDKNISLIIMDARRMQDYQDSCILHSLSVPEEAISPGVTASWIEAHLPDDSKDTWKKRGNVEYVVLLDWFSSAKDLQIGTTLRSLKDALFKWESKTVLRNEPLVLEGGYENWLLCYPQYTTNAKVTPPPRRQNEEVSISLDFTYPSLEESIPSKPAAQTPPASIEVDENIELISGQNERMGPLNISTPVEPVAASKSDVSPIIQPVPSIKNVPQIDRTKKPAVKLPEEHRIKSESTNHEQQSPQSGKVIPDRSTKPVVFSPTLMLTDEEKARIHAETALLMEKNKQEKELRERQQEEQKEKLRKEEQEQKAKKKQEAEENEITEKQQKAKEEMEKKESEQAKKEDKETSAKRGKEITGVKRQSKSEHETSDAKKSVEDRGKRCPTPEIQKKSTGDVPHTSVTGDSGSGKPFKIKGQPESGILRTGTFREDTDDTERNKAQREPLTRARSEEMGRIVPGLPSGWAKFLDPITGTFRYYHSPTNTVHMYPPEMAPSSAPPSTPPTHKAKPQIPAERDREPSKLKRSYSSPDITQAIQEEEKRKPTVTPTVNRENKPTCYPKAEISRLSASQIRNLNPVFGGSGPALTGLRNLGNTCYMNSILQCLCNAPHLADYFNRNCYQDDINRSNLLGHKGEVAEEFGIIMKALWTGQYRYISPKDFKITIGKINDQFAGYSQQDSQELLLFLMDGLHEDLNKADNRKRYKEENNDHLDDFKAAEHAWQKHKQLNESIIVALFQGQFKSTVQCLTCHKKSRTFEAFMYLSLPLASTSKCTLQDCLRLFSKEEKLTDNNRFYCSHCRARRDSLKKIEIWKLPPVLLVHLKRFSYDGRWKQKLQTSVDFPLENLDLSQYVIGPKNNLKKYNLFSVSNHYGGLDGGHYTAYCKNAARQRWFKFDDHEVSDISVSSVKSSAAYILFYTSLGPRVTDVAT
In short: as §1

USP9X = USP9X (UniProt Q93008)
In short: as §1

UniProt O00487 = target: UniProt O00487
In short: as §1

Measured: log2 ratio of Biotin-Ahx-Ub-VS probe labelling

Chain of USP7 (Q93009 whole entry, looked up): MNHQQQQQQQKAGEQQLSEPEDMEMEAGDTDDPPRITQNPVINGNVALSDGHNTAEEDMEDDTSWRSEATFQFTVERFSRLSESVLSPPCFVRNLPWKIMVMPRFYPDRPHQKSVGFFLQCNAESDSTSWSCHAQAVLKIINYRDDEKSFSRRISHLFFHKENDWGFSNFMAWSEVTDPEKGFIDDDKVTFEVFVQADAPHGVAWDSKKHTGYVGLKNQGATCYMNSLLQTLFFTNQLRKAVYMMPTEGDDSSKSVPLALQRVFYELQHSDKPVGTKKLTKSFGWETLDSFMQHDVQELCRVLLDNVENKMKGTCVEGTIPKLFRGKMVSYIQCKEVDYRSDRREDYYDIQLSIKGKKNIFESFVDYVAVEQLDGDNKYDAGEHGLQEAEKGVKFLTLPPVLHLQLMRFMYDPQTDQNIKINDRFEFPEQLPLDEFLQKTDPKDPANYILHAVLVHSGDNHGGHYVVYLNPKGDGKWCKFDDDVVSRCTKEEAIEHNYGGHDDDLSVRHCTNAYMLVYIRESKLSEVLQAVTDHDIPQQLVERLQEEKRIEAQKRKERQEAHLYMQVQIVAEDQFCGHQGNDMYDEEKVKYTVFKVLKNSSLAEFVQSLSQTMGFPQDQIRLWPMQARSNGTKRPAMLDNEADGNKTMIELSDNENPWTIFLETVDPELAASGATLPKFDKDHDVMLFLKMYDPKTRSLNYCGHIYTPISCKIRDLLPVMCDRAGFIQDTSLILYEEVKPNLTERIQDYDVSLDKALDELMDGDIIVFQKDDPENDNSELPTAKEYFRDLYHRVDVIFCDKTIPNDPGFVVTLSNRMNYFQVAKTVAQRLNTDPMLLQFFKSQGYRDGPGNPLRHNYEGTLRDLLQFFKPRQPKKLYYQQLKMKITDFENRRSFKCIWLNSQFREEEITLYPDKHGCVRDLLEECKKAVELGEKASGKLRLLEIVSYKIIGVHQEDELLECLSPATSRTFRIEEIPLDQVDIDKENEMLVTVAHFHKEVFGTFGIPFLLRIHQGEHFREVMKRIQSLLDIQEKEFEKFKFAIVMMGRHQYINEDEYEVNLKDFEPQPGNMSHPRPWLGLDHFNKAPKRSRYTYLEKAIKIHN
Chain of USP54 (Q70EL1 whole entry): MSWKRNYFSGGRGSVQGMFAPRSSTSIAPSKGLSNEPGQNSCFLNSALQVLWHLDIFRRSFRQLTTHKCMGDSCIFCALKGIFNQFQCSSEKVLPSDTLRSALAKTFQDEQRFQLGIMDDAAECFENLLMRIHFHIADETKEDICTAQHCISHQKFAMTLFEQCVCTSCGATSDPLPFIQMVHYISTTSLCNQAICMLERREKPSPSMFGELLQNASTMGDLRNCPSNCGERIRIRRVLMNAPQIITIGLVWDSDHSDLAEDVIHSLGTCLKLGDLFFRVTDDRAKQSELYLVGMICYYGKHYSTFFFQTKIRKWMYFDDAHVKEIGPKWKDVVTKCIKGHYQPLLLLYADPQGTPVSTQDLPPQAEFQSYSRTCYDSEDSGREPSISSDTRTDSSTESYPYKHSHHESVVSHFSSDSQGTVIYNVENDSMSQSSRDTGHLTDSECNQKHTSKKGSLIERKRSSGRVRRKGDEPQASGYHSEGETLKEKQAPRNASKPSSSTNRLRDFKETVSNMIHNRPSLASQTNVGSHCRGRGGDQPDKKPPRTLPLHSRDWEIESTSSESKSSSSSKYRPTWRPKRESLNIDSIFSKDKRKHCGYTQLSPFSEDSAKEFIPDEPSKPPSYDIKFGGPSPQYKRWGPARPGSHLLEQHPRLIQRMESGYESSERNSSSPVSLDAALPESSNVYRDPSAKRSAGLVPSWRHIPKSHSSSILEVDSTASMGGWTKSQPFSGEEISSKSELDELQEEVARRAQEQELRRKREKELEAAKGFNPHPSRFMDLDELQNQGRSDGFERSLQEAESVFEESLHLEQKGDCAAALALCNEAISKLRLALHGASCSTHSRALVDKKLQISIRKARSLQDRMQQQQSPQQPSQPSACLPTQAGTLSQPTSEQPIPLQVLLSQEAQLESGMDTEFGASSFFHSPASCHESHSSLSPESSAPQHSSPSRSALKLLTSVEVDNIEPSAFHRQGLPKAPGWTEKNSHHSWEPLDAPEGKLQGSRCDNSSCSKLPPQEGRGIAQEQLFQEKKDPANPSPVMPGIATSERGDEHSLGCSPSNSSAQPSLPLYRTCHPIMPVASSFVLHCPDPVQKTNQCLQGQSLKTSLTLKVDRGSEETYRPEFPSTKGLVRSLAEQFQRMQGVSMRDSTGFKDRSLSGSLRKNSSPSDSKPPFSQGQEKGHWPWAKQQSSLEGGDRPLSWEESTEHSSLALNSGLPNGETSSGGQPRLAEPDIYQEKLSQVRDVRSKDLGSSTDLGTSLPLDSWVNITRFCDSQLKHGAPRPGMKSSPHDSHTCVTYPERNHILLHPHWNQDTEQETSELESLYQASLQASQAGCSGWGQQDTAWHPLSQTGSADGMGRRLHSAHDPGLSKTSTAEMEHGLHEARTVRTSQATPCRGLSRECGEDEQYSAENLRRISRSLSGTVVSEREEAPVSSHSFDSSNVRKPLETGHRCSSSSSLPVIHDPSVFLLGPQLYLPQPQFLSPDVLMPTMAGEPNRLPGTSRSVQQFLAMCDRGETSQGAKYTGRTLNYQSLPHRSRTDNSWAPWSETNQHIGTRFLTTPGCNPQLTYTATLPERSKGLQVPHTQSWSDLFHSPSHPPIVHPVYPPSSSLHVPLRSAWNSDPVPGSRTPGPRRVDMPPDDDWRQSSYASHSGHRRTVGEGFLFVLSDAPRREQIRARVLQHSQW
Chain of USP46 (P62068 whole entry): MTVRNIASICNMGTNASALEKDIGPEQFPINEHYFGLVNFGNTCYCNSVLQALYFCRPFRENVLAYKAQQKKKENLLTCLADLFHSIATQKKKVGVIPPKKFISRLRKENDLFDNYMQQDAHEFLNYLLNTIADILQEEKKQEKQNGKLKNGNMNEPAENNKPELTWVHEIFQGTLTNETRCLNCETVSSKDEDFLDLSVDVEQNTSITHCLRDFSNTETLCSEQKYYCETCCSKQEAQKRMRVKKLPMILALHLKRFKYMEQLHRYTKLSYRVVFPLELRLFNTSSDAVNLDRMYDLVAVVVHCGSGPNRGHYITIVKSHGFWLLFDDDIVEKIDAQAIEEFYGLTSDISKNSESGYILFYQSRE
Chain of UniProt O00487 (O00487 whole entry): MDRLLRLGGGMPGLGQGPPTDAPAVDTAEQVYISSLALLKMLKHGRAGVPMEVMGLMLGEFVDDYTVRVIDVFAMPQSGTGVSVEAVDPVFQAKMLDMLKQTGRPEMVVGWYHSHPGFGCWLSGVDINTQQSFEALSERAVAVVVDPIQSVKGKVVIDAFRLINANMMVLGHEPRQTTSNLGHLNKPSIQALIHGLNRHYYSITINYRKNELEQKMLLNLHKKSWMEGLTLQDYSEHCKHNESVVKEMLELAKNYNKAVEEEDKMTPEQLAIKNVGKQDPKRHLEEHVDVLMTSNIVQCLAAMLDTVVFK

Cl.Cn1c(CNC(=O)CCl)nc2cccnc21
inactive: USP42 -0.141 | USP46 -0.0593 | USP47 -0.0713 | USP48 -0.0748 | USP5 -0.0112 | USP54 0.0986 | USP7 -0.133 | USP8 -0.0336 | USP9X -0.29 | UniProt O00487 -0.167
